Data from article PMC4336329 (PLoS ONE, 2015).
The campaign covered roughly 310,000 compounds. About 14,000 (4.5%) showed an effect of 50% or more. Effects have a minus sign here. The full list was thinned out, with strong results kept by preference.

Molecular target: human ether-à-go-go-related gene (hERG) potassium channel (human, UniProt Q12809)
Experiment: primary screen, population patch clamp on CHO cells stably expressing hERG; higher = less effect of the substance
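Further: peak tail current of the secondary pulse compared with the same well before compound.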

Sequence of human ether-à-go-go-related gene (hERG) potassium channel (Q12809 whole entry, looked up): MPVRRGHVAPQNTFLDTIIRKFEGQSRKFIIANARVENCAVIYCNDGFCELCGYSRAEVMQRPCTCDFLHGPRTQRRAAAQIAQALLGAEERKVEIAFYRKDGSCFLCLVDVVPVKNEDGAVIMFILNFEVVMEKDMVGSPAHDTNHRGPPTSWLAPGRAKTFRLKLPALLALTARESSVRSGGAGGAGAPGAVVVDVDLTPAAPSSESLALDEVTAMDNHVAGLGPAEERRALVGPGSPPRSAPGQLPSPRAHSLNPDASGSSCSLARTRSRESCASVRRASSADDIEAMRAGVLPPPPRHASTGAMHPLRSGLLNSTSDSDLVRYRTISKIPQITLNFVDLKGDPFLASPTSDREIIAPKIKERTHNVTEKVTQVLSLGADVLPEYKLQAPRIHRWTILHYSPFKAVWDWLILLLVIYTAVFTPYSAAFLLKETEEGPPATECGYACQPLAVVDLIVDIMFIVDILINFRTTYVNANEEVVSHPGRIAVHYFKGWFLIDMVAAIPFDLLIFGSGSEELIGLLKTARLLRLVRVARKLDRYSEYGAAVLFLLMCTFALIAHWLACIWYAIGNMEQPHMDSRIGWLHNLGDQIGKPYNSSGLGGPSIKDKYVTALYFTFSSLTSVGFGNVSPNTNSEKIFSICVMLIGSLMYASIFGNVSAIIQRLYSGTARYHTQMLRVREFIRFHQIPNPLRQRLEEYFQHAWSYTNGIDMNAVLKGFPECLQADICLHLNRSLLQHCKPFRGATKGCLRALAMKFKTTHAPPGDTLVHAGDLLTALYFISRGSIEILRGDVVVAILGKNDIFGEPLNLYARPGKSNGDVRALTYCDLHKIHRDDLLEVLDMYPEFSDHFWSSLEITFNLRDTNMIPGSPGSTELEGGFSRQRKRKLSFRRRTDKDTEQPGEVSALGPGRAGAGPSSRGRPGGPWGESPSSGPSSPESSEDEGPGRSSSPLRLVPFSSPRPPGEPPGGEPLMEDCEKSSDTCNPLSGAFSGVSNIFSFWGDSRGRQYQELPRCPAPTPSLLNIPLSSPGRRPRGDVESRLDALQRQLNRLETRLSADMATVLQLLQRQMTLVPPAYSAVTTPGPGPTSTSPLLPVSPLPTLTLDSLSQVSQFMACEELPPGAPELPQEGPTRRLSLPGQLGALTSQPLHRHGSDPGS

SMILES | hERG current change (%, negative = inhibition) at 10uM
N#Cc1ccc(Oc2ccc(S(=O)(=O)N3CCCCC3)cn2)cc1 | -24.7%
CCNc1nc2[nH]c(=O)c3c(c2s1)OC(N)=C(C#N)C3c1ccc(C)cc1 (centres unmarked) | 1.97%
CCn1c(COc2ccccc2)nnc1SCC(=O)C(C)(C)C | -14.2%
C=CCc1cccc2cc(C(=O)OCC)c(=O)oc12 | -42.3%
CCc1noc(C)c1C(=O)Nc1ccc(F)c(F)c1 | -15.4%
CC1(C)Cc2c(cnn2-c2ccc(F)cc2)C(NC(=O)CCC(F)(F)F)C1 (centres unmarked) | -42.8%
COc1ccc(CNCc2c(O)c(Cl)cc3c(C)c(C)c(=O)oc23)c(OC)c1.Cl | -3.6%
c1ccc(-c2nn3c(Cn4nnc5ccccc54)nnc3s2)nc1 | -14.4%
O=C(NCCCn1ccnc1)C(Cl)(Cl)Cl | -0.517%
CC(C)(C)C(=O)Nc1ccc(NC(=O)C(C)(C)C)cc1 | -6.63%
COc1ccc(/C=C(\NC(=O)c2ccc([N+](=O)[O-])cc2)C(=O)NCCCn2ccnc2)cc1 | -69.4%
CCN(Cc1nc2ccccc2c(=O)[nH]1)Cc1cc(=O)oc2cc(OC)ccc12 | -51.1%
CCn1c(SCC(=O)Nc2ccc(NC(=O)c3ccco3)cc2)nnc1-c1cccs1 | 11.9%
CC(C)(O)C#Cc1ccc(CN2CCC(CO)(CCc3ccccc3)CC2)cc1 | -39.8%
Cc1ccc(NC(=O)C(C)Sc2nnc(-c3cccnc3)n2-c2ccccc2)cc1 (centres unmarked) | -81.4%
COc1ccc(/C=C/C(=O)OCC(=O)c2ccc3c(c2)NC(=O)CO3)c(OC)c1 | 1.6%
COc1ccc(C/C(N)=N/OC(=O)c2cccs2)cc1 | 12.8%
O=C1Cc2ccccc2Sc2ccc(O)cc21 | 16.4%
O=C(CSc1n[nH]c(=O)n1C1CC1)c1c[nH]c2ccccc12 | 9.29%
N#C/C(C(=O)NCc1ccccc1)=C1/N=C(NC(=O)c2ccco2)c2ccccc21 | 10.3%
CC1(C)OC(=O)C(=CNc2ccccc2)C(=O)O1 | -4.48%
Cc1ccc(OCC(=O)NCC(=O)Nc2ccc(F)c(F)c2F)c([N+](=O)[O-])n1 | -34.4%
Cc1ccc(C(=O)N2CCN(CCNC(=O)C(=O)NCc3ccc(Cl)cc3)CC2)cc1 | -74%

SMILES | hERG current change (%, negative = inhibition) at 10uM
Cc1ccc(S(=O)(=O)CC(=O)Nc2cccc(C)n2)cc1 | 6.48%
Cc1ncoc1C(=O)N1CCCC(C(=O)c2cccc(OC(C)C)c2)C1 (centres unmarked) | 10.3%
O=C(COc1ccc(Br)cc1)N1CCN(Cc2c[nH]c3ccccc23)CC1.O=C(O)C(=O)O | -57.9%
CC(C)C(NS(=O)(=O)c1cccc2nsnc12)C(=O)NCc1ccc2c(c1)OCO2 (centres unmarked) | -18.7%
O=[N+]([O-])c1ccc(NCc2ccccn2)nc1 | -5.06%
CN1CCN(CCNC(=O)Nc2ccc([N+](=O)[O-])cc2)CC1 | -25.7%
CC(=O)Nc1ccc(NC(=O)C(C)Sc2nc3ccccc3c(=O)n2CC2CCCO2)cc1 (centres unmarked) | 7.41%
CC(=O)Nc1cccc(NC(=O)CSc2nc(=O)n(CCN3CCOCC3)c3c2CCCC3)c1 | 0.233%
COC(=O)CSc1nc(N)c(C#N)c(C(C)C)c1C#N | -8.45%
COc1ccc(-c2oc3ncnc(NCCN4CCOCC4)c3c2-c2ccc(OC)cc2)cc1 | 2.75%
O=C(NCc1ccccc1)C1=C[C@H](c2csc3ccccc23)C[C@H](OCCCCO)O1 | -12.5%
O=C(O)c1cccc(CN2C(=O)CSC2=O)c1 | 19.4%
COc1ccc(Cl)cc1NC(=S)NNC(=O)c1cccnc1 | 36.9%
COc1ccc(NC(=O)CN(C)C(=O)Cc2ccc(S(=O)(=O)N3CCOCC3)s2)cc1 | 8.92%
COc1ccc(NC(=O)CC2(CC(=O)O)CCCC2)cn1 | 16.7%
Cc1nn(-c2cccc(Cl)c2)c2nc(-c3ccncc3)cc(C(=O)N3CCOCC3)c12 | -62.3%
O=C(Nc1nnc(C2=COCCO2)o1)c1ccc(Br)cc1 | -0.63%
CCCCn1c(N)c(N(CCOC)C(=O)c2ccco2)c(=O)[nH]c1=O | 0.12%
Cc1ccc2c(c1)C(c1ccccc1)N(C(=O)CC(C)C)CC(=O)N2 (centres unmarked) | -28.5%
CCOC(=O)c1c(-c2ccccc2)oc2ccc(O)c(CN3CCOCC3)c12 | -37%
Cc1ccc(NC(=O)CN2CCN(CCN=CC3=C(O)CC(c4ccccc4)CC3=O)CC2)cc1 (centres unmarked) | -67.4%
O=C(Nc1cccc(Cl)c1N1CCCC1)c1ccc(Br)o1 | -5.58%
CC(Cc1ccccc1)NC(=O)/C=C/c1ccc([N+](=O)[O-])cc1 (centres unmarked) | -51.7%

SMILES | hERG current change (%, negative = inhibition) at 10uM
CCC(=O)NCc1ccc2[nH]c(C)cc2c1 | 37%
Cc1ccc(N2CC(C(=O)Nc3ccc(S(=O)(=O)Nc4nccc(C)n4)cc3)CC2=O)cc1 (centres unmarked) | 3.17%
Cc1cccc2cc(COC(=O)C(C)C)c(=O)[nH]c12 | -69.3%
COc1ccc(CC(=O)Nc2ccc(-c3noc(COc4ccccc4C)n3)cc2)cc1 | 2.1%
Cc1cc(NCCCn2ccnc2)n2ncc(-c3ccc(Cl)cc3)c2n1 | -68%
CCOC(=O)c1c(NC(=S)Nc2ccc(OC)cc2)sc2c1CCCCC2 | 12.5%
CCOC(=O)c1sc2nc(NC(=O)C(C)(C)C)sc2c1C | -11.7%
CC(=O)c1ccc(NC(=O)c2cnn3c(C(F)F)cc(C4CC4)nc23)cc1 | 11.1%
O=C(Nc1ccc2c(c1)nc1n2CCCCC1)c1cc(S(=O)(=O)N2CCOCC2)ccc1Cl | -15.5%
CCOC(=O)N1CCC(NC(=O)C2CCCN(Cc3nc(-c4ccc(CC)cc4)oc3C)C2)CC1 (centres unmarked) | -71.5%
COc1ccc2cc(C(=O)/C=C/c3cc(OC)c(O)c(OC)c3)ccc2c1 | 8.79%
COC(=O)c1ccccc1NC(=O)CCC(=O)N1CCSc2ccccc21 | -12.1%
CC1(OC(=O)CCc2ccccc2)C(=O)C=C2C=C(c3ccc(C#N)cc3)N(C3CCCC3)C=C2C1=O (centres unmarked) | -49.7%
c1ccc(-n2ncc3c(NCCCN4CCOCC4)ncnc32)cc1 | -11%
O=C(NC(NC1CCS(=O)(=O)C1)C(=O)c1cccs1)c1ccccc1 (centres unmarked) | -1.01%
CN1C(=O)C(C)(C)c2cc(S(=O)(=O)N3CCCC(C(=O)NCc4ccccc4Cl)C3)ccc21 (centres unmarked) | 2.18%
COC(=O)N1C(=O)[C@](c2ccccc2)(C(C)C)N1C(=O)OC | 12.2%
CCn1c(SCC(=O)Nc2cc(C)nn2-c2ccccc2)nnc1-c1cccs1 | -12.9%
COC(=O)CP(=O)(c1ccccc1)c1ccccc1 | 15.2%
Cc1ccccc1NC(=S)N1CCN(Cc2ccc3c(c2)OCO3)CC1 | -10.3%
Cc1cc2cc(CN(Cc3ccc4c(c3)OCO4)C(=O)c3ccco3)c(=O)[nH]c2cc1C | -25%
Cc1ccccc1Nc1nc(NCc2ccco2)c2ccccc2n1.Cl | -63.6%
CCCCCOc1ccc(Cn2ccnc2)cc1[N+](=O)[O-].Cl | -45.4%

SMILES | hERG current change (%, negative = inhibition) at 10uM
Cc1ccc(NC(=O)COC(=O)CCc2c[nH]c(=O)[nH]2)cc1 | 1.45%
O=C(C1CCN(Cc2ccccc2)CC1)N1CCN(C/C=C/c2ccccc2)CC1.O=C(O)C(=O)O | -33.3%
CCCN1C2CCCC1CC(NC(=O)c1ccc(OC)cc1)C2 (centres unmarked) | -30.1%
COc1cc(/C(C)=N/N2CCN(c3ccccc3OC)CC2)ccc1O | -9.07%
O=C(CSc1nc(=O)n(CCCN2CCOCC2)c2c1CCCC2)Nc1cccc([N+](=O)[O-])c1 | -67.7%
CC(C)c1ccc2oc(=O)cc(CN3CCN(Cc4ccccc4)CC3)c2c1 | 17.5%
O=C(CSc1nc2[nH]ncc2c(=O)[nH]1)NCCc1ccccc1 | 26.9%
Cn1nnnc1SCC(=O)c1c(N)n(C)c(=O)n(C)c1=O | 18.3%
COc1ccc(C(=O)NC(=S)NC(C)c2ccccc2)cc1 (centres unmarked) | 21.8%
CCOC(=O)C1(CCOc2ccccc2)CCN(CC(O)CO)CC1 (centres unmarked) | -26.9%
O=C(NCCCN1CCOCC1)c1ccc(CS(=O)(=O)c2ccc(Br)cc2)o1 | -6.32%
Cc1ccc(C(=O)N/C(=C/c2ccc(-c3ccc([N+](=O)[O-])cc3)o2)C(=O)NCCCN(C)C)cc1 | -73.7%
CC(C)Cc1nnc(NC(=O)CCC(=O)N2CCN(c3ccccc3)CC2)s1 | 13.2%
Cc1ccc2cc(CCNC(=O)c3ccco3)c(=O)[nH]c2c1 | -13.6%
COc1cc(CNc2ncc(-c3ccc(Cl)cc3)n2C)cc(OC)c1OC.O=C(O)C(=O)O | -66.9%
CCn1c(=O)n(CCc2ccccc2)c(=O)c2c3c(sc21)CCCC3 | 1.05%
O=C(c1ccc([N+](=O)[O-])cc1)N1CCSC1c1ccccc1Cl (centres unmarked) | 7.77%
Clc1ccc(C[n+]2c(-c3ccccc3)cc(-c3ccccc3)cc2-c2ccccc2)cc1.[O-][Cl+3]([O-])([O-])[O-] | -79.5%
CN1CCN(CCc2nc3cc(NC(=O)COc4ccc(Cl)cc4)ccc3n2C)CC1 | -61%
COc1nc(Nc2ccccc2)nc(OC)n1 | 5.84%
